# Measured values: ChEMBL document CHEMBL3433997, “St. Jude Leishmania screening dataset” (2016)
# Where “and” joins values, the source holds several entries; their conditions need not be identical. Equal entries are not always repeated.
# Molecular target: Solute carrier family 2, facilitated glucose transporter member 1 (Homo sapiens) (UniProt P11166)
# Assay: ST_JUDE_LEISH: Cytotoxicity at 2uM final concentration against transgenic Leishmania Mexicana promastigotes LmGLUT1 that are glucose transport deficient and complemented with the human glucose transporter GLUT1. Activity is measured by DNA content using SYBR green in vitro
# Format: functional
# Solute carrier family 2, facilitated glucose transporter member 1 (Homo sapiens), sequence (P11166 whole entry): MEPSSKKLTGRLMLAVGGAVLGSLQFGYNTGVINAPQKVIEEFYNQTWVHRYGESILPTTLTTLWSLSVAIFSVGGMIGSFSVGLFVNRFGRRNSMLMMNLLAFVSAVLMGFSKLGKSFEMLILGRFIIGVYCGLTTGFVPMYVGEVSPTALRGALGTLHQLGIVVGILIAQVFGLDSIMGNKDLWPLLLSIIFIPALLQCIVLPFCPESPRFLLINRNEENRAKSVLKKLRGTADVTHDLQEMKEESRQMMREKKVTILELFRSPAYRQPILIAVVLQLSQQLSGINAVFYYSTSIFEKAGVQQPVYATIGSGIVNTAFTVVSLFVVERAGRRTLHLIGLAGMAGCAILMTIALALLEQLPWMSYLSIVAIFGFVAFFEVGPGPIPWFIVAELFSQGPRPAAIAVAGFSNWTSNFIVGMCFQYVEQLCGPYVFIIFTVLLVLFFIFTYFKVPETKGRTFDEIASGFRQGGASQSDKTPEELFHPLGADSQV
row,Compound,inhibition
1,Cc1cccc(-n2c(Nc3ccc(C)c(Cl)c3)nc3ccc(S(=O)(=O)NC(C)C(C)C)cc32)c1 (stereo not given),2.71%
2,Cc1cccc2nc(-c3cccc(-c4cccc(NC(=O)Cc5c[nH]cn5)c4)c3)[nH]c12,1.54%
3,CN1CCN(c2cc3c(cc2Br)CCN3C(=O)Nc2ccc(-c3cnc4ccccc4c3)cc2)CC1,107%
4,Cc1cccc2nc(-c3ccc(-c4ccc(NC(=O)CN5CCN(C)CC5)cc4)cc3)[nH]c12,2.26%
5,O=C(Nc1ccc(C(=O)Oc2ccc3ccccc3c2)cc1)N[C@@H](Cc1ccc(O)cc1)C(=O)NC1CCN(Cc2ccc(O)cc2)C1 (stereo not given in full),0.75%
6,CN1CCN(CCCCCCNc2c3ccccc3nc3ccccc23)CC1,27.1%
7,CCCCCC(C)C(C)c1cc(O)c2c(c1)OC(C)(C)C=C2c1cc[n+]([O-])cc1 (stereo not given),11%
8,N=C(N)c1ccc(C=Cc2ccc(C(=N)N)cc2O)cc1,-0.26%
9,COc1cc(NC(=O)c2sc(-c3ccc(Cl)cc3)cc2NC(=O)c2cccc(N(C)C)c2)ccc1OCCN1CCCC1,0.3%
10,COc1cc(NC(=O)N2CCc3cc(OC)c(OCCN4CCCCC4)cc32)cc(C(F)(F)F)c1,12.9%
11,Cc1ccccc1C1CCN(C2CCC(NC(=O)/C=C/c3c(F)ccc(F)c3F)CC2)CC1 (stereo not given),2.52%
12,CCN(C)C(=O)n1ncc2c3c(N)nc(N)nc3ccc21,3.44%
13,Cc1[nH]c(C)c(-c2ccc(CCc3ccc(N)cc3)cc2)c(=O)c1Cl,4.43%
14,O=C(/C=C/c1ccc(Cl)c(Cl)c1)NCCCCCN1CCC(NC(=O)c2ccc([N+](=O)[O-])cc2)CC1,12.2%
15,COc1cc2ccccc2c(OC)c1CCNCCCCNCCc1c(OC)cc2ccccc2c1OC,10.9%
16,Nc1cccc(C=CC(=O)N=c2cc[nH]c3ccccc23)c1,-0.24%
17,O=C(/C=C/c1ccc(Cl)c(Cl)c1)NCCCCCCN1CCN(C(=O)Nc2cccc(Cl)c2)CC1,0.57%
18,NC1CCN(CCNCc2cccc(-c3ccc(-c4nc5cc(F)ccc5[nH]4)cc3)c2)C1 (stereo not given),7.06%
19,CC1(C)N=C(N)N=C(N)C1c1ccc(Cl)cc1 (stereo not given),4.19%
20,CCN(CC)CCCN(C(=O)Nc1c(Cl)cncc1Cl)c1nc(-c2ccc(F)cc2)cs1,2.47%

row,Compound,inhibition
1,CC1CCCCN1S(=O)(=O)c1ccc(NC(=O)c2cc(-c3ccccc3O)n[nH]2)cc1 (stereo not given),1.2%
2,COc1ccc(Cc2c(Cl)nc3nc(N)nc(N)c3c2C)cc1,7.37%
3,Cc1ccc(O)cc1Nc1ccnc2ccc(C(C)(C)C)cc12,-2.04%
4,O=C(/C=C/c1ccc(Cl)c(Cl)c1)NCCCCCN1CCCC(CNS(=O)(=O)c2ccc(F)cc2)C1 (stereo not given),-1.15%
5,Cn1nc(-c2ccccc2F)c2cc(C(=O)NC3CCN(Cc4ccccc4)CC3)sc21,-0.18%
6,O=C(/C=C/c1ccc(Cl)c(Cl)c1)NCCCCCN1CCC(c2c[nH]c3ccccc23)C(O)C1 (stereo not given),0.14% and 4.45%
7,N=C(N)CCN(Cc1ccccc1)c1ccc(Cl)cc1,-1.51%
8,CCCCCCN1CCN(Cc2cccc(NC(=O)c3ccc(Cl)c(Cl)c3)c2)CC1,5.8%
9,COc1cc(OC)cc(C(=O)Nc2nc(-c3ccc(NC(=O)c4ccccc4)cc3)cs2)c1,16.3%
10,O=S(=O)(NCCN1CCCC1)c1cccc(-c2cccc(CNCc3ccccc3)c2)c1,20%
11,CCN1CCC(N(Cc2ccc(-c3ccc(C(F)(F)F)cc3)o2)C(=O)Cn2c(CCc3cccc(F)c3F)nc(=O)c3ccccc32)CC1,11.3%
12,CC(=O)Nc1ccc(CN2CCC(CNC(=O)c3cc(-c4cccc(C(F)(F)F)c4)cs3)C2)cc1 (stereo not given),-0.71%
13,Cc1cc(Cc2ccc(S(=O)(=O)c3cc4c(cc3O)CCN(C)CC4)cc2)ccc1Cl,-0.06%
14,O=S(=O)(NCCN1CCCC1)c1ccc(-c2ccc(CNCc3ccc(F)cc3)cc2)cc1F,5.72%
15,CN1CCCC(COc2cc3c(cc2Br)CCN3C(=O)Nc2ccc(-c3ccncc3)c(Cl)c2)C1 (stereo not given),9.37%
16,CC(=O)Nc1cccc(C(=O)Nc2cccc(-c3csc(-c4nc5ccccc5[nH]4)c3)c2)c1,4.93%
17,O=C(Nc1ccccc1)N(Cc1ccc(-c2ccc(CNCc3ccc4c(c3)OCO4)cc2)cc1)C1CCN(Cc2ccccc2)CC1,0.62%
18,CC1(C)N=C(N)N=C(N)N1OCc1cc(Cl)c(CON2C(N)=NC(N)=NC2(C)C)cc1Cl,0.92%
19,Nc1nc(N)c2c(Oc3cccc4ccccc34)cccc2n1,4.57%
20,O=C(NCCCCN1CCC(c2ccc3c(c2OCCN2CCCC2)CCCC3)CC1)c1ccc(-c2ccc(C(F)(F)F)cc2)cc1,3.42%
